According to ChEMBL document CHEMBL2218924, “A broad activity screen in support of a chemogenomic map for kinase signalling research and drug discovery” (Biochem J, 2013):

target: Serine/threonine-protein kinase tousled-like 2 (Homo sapiens) (UniProt Q86UE8); conditions: at 10 µM
Sequence (Q86UE8 whole entry, looked up): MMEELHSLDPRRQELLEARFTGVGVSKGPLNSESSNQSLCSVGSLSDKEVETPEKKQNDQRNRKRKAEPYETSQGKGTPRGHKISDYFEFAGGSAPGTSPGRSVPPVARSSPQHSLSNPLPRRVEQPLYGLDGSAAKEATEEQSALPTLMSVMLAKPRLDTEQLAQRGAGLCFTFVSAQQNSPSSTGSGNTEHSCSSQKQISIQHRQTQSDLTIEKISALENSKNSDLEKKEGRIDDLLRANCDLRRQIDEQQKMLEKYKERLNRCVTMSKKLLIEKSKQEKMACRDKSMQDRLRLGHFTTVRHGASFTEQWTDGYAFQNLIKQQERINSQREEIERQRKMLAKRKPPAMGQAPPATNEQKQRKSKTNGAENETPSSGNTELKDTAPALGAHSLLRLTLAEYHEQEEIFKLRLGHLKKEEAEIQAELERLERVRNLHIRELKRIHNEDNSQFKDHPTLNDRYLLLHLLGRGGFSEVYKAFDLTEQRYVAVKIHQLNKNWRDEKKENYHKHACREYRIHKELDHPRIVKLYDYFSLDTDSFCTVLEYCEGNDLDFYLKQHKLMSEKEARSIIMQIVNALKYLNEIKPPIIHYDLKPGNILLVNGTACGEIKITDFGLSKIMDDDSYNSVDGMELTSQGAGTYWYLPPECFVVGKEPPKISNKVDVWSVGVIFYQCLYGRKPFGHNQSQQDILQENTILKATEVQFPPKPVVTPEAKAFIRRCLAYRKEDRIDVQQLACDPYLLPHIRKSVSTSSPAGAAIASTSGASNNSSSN

Question: With `CO[C@H]1C[C@@H]2CC[C@@H](C)[C@@](O)(O2)C(=O)C(=O)N2CCCC[C@H]2C(=O)O[C@H]([C@H](C)C[C@@H]2CC[C@@H](O)[C@H](OC)C2)CC(=O)[C@H](C)/C=C(\C)[C@@H](O)[C@@H](OC)C(=O)[C@H](C)C[C@H](C)/C=C/C=C/C=C/1C` as the compound, how does the residual activity read?
Answer: 83%

Question: Which residual activity does the source give for `Nc1nc(Nc2ccc(S(N)(=O)=O)cc2)nn1C(=S)Nc1c(F)cccc1F` here?
Answer: -1%

Question: `O=C1NC(=O)/C(=C\c2ccc3nccnc3c2)S1` was tested. Which residual activity did it give?
Answer: 91%

Question: `COc1ccc(CNc2nc(N(CCO)CCO)nc3c2ncn3C(C)C)cc1` was tested. Which residual activity did it give?
Answer: 85%

Question: `COc1ccc(C(=O)Nc2sc3c(c2C(N)=O)CCCC3)cc1OC` was tested. Which residual activity did it give?
Answer: 87%

Question: For `O=C(Nc1cccc(Nc2cc(Nc3cccc(C(F)(F)F)c3)ncn2)c1)C1CC1`, which residual activity is on record?
Answer: 97%

Question: `Oc1ccc(Nc2nc(-c3ccc(Cl)cc3)cs2)cc1` was tested. Which residual activity did it give?
Answer: 103%

Question: `COc1ccc(OC)c2c(=S)c3ccccc3[nH]c12` was tested. Which residual activity did it give?
Answer: 87%

Question: Which residual activity does the source give for `O=C1Nc2cc(Br)ccc2/C1=C1/Nc2ccccc2/C1=N\O` here?
Answer: 48%

Question: With `Nc1cccc(-c2cc3c(Oc4cccc(O)c4)ncnc3[nH]2)c1` as the compound, how does the residual activity read?
Answer: 87%

Question: Which residual activity does the source give for `Oc1n[nH]c2nnc(-c3c(-c4ccccc4)nn4ccccc34)cc12` here?
Answer: 82%

Question: Which residual activity does the source give for `COc1cccc(-c2cc(=O)c3ccccc3o2)c1N` here?
Answer: 101%

Question: With `Cc1nc2cc3nc(-c4cccs4)cnc3cc2n1C` as the compound, how does the residual activity read?
Answer: 83%

Question: How did the residual activity turn out when `O=Nc1c(-c2c(O)[nH]c3ccccc23)[nH]c2ccccc12` was run?
Answer: 14%

Question: Which residual activity does the source give for `O=C1c2ccccc2-[n+]2ccc3c([nH]c4ccccc43)c21` here?
Answer: 83%

Question: For `CNc1cc2c(Nc3cccc(Br)c3)ncnc2cn1`, which residual activity is on record?
Answer: 93%

Question: `O=c1cc(-c2cccc3c2Sc2ccccc2S3)oc(N2CCOCC2)c1` was tested. Which residual activity did it give?
Answer: 96%

Question: Which residual activity does the source give for `C[C@@H](N)[C@H]1CC[C@H](C(=O)Nc2ccncc2)CC1` here?
Answer: 94%

Question: Which residual activity does the source give for `Cc1nc(-c2ccccc2)c(-c2ccncc2)o1` here?
Answer: 103%

Question: Which residual activity does the source give for `CCC(=O)Nc1ccc2ncnc(Nc3cccc(Br)c3)c2c1` here?
Answer: 92%

Question: With `Cn1cnc2cc3c(Nc4cccc(Br)c4)ncnc3cc21` as the compound, how does the residual activity read?
Answer: 92%

Question: With `CC(C)n1cnc2/c(=N/c3cccc(Cl)c3)nc(NCCO)[nH]c21` as the compound, how does the residual activity read?
Answer: 68%

Question: With `Oc1c2ccccc2c2c3c(cccc13)N=N2` as the compound, how does the residual activity read?
Answer: 38%

Question: How did the residual activity turn out when `COc1cc2ncnc(Nc3ccc(O)c(Br)c3)c2cc1OC` was run?
Answer: 76%

Question: Which residual activity does the source give for `N#C/C(=C(\N)Sc1ccc(N)cc1)c1ccccc1C(F)(F)F` here?
Answer: 93%

Question: Which residual activity does the source give for `CCOc1cc2ncnc(Nc3cccc(Br)c3)c2cc1OCC` here?
Answer: 95%

Question: How did the residual activity turn out when `O=C1NC(=O)c2c1c1c3ccccc3[nH]c1c1[nH]c3cc(Br)ccc3c21` was run?
Answer: 86%

Question: With `CC#CC(=O)Nc1cc2c(Nc3ccc(F)c(Cl)c3)ncnc2cn1` as the compound, how does the residual activity read?
Answer: 87%

Question: For `NC(=O)c1ccc2[nH]c(-c3ccc(Oc4ccc(Cl)cc4)cc3)nc2c1`, which residual activity is on record?
Answer: 82%

Question: How did the residual activity turn out when `O=C(Nc1cccc(Nc2nccc(Nc3cccc(C(F)(F)F)c3)n2)c1)C1CC1` was run?
Answer: 93%

Question: For `O=c1c2ccccc2[nH]c(=S)n1CCN1CCC(=C(c2ccc(F)cc2)c2ccc(F)cc2)CC1`, which residual activity is on record?
Answer: 94%

Question: For `Ic1cccc(CSc2nnc(-c3ccncc3)o2)c1`, which residual activity is on record?
Answer: 83%

Question: Which residual activity does the source give for `O=C1NC(=O)/C(=C/c2ccc3c(c2)OC(F)(F)O3)S1` here?
Answer: 97%

Question: For `Cc1ccc(NC2=CC(=O)c3sc(C)nc3C2=O)cc1`, which residual activity is on record?
Answer: 84%

Question: How did the residual activity turn out when `CC(=O)O/N=C1\C(=C2\C(=O)Nc3cc(Br)ccc32)Nc2ccccc21` was run?
Answer: 86%
